Screening data (PubChem BioAssay)
UCHL1 block = inhibitors of human UCHL1 deubiquitinase | Ubiquitin carboxyl-terminal hydrolase isozyme L1 (Homo sapiens), P09936 | purified UCHL1, Ub-rhodamine cleavage fluorescence | inhibition, % at 20 µM | 47,000 tested, 0.2% active | AID 1645859, 2021
USP7 inh = inhibitors of human USP7 deubiquitinase. Ubiquitin carboxyl-terminal hydrolase 7 (Homo sapiens), Q93009. purified USP7, Ub-rhodamine cleavage fluorescence. inhibition, % at 20 µM. 47,000 tested, 0.3% active
USP10 inh = inhibitors of human USP10 deubiquitinase; purified USP10, Ub-rhodamine fluorescence, 60 min; 47,000 tested, 1.1% active; inhibition, % at 20 µM; AID 1645856, 2021
Target sequence (Q14694 whole entry, looked up): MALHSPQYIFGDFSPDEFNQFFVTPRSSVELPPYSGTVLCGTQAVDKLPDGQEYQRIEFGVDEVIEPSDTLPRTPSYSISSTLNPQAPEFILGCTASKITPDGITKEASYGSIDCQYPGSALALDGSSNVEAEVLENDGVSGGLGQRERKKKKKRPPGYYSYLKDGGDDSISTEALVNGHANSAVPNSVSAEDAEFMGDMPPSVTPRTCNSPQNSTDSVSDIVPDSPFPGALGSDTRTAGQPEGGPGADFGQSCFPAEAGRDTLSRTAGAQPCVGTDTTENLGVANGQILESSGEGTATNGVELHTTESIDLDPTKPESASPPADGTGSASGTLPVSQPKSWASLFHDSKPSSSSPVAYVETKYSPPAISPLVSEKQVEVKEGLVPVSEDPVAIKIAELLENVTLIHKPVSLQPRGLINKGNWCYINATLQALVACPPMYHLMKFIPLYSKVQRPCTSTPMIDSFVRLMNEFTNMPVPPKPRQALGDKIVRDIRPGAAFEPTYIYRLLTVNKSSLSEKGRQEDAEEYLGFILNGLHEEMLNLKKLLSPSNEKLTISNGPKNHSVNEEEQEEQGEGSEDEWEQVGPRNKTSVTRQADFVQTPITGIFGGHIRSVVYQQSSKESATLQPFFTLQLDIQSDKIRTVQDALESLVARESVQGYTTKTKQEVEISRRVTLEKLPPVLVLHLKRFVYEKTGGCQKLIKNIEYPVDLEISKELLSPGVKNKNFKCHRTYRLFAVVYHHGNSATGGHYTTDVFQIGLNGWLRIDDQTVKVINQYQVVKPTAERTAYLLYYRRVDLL
USP8 inh = inhibitors of human USP8 deubiquitinase; Ubiquitin carboxyl-terminal hydrolase 8 (Homo sapiens), P40818; purified USP8, Ub-rhodamine cleavage fluorescence, 30 min; inhibition, % at 20 µM; 47,000 tested, 4.2% active
* hit, by the source's call. Hits are enriched below; roughly 5% of the tested compounds scored in any of these assays. Cut-off read from the data, not from the text of the source: active = inhibition above about 30%; inactive = the rest.

SMILES | UCHL1 block | USP7 inh | USP10 inh | USP8 inh
CCn1c(=O)c(N2CCC(NC(=O)Nc3ccc(C)cc3C)CC2)nc2cccnc21 | -8 | -9 | -8 | -14
Cc1cc(NC(=O)c2cccc(N3CCOCC3)n2)n(-c2ccc(Cl)cc2)n1 | 1 | 8 | 8 | 52*
O=C(Nc1cccc(-c2noc(C3CC3)n2)c1)C1CC(=O)N(c2ccccc2)C1 (centres undefined) | -1 | -4 | 5 | 36*
CC1Cc2ccccc2N1C(=O)Cc1csc(NC(=O)c2ccc(=O)[nH]c2)n1 (centres undefined) | -25 | -29 | -7 | 47*
O=C(Cc1c(F)cccc1Cl)NCCC(c1ccccc1)c1ccccc1 | 1 | 9 | 8 | 3
O=C(CCc1nnc2ccc(N3CCCC3)nn12)N1CCc2ccccc2C1 | -2 | 4 | -1 | 16
O=C1CC(C(=O)Nc2ccc3c(c2)OCO3)n2nc(SCc3ccccc3)nc2N1 (centres undefined) | 5 | 12 | 33* | 15
CC(=O)N1CCc2c(sc(NC(=O)C3CC3)c2C(N)=O)C1 | -11 | -13 | -2 | 50*
COc1ccc(C2c3c(-c4ccccc4O)n[nH]c3C(=O)N2CCc2ccc(OC)c(OC)c2)cc1 (centres undefined) | 7 | 13 | 14 | 61*
N=c1c2c(ncn1CCCn1ccnc1)Oc1c(ccc3ccccc13)C2c1ccco1 (centres undefined) | -47 | -53 | -8 | -11
O=C(Nc1ccccc1)c1sccc1Oc1ccc([N+](=O)[O-])c(C(F)(F)F)c1 | 5 | -4 | 8 | 44*
CC(C)N1CCC2(CC1)Nc1ccccc1C(=O)N2Cc1ccccc1 | -3 | -2 | -8 | 17
COc1ccc(CCC(=O)Nc2nnc(C3CC(=O)N(c4ccc(C)cc4)C3)s2)cc1 (centres undefined) | 2 | 8 | 38* | 9
COc1ccc(NC2(c3nnnn3C3CCCCC3)CCCCC2)cc1 | 6 | 9 | 3 | -6
CN1CCCC(OC(=O)c2cc(Cl)cc(Cl)c2)C1 (centres undefined) | 3 | -6 | 4 | 32*
O=C(Nc1ccc2c(c1)OCO2)C1CC(=O)N(CCc2ccccc2)C1 (centres undefined) | 4 | 3 | -2 | 56*
CCCCCc1cc(O)c2c(ccc3c(O)c4c(cc32)C(C)(C)c2cc(O)cc(O)c2C4=O)c1 | 2 | -1 | 10 | 1
CC1(C)CC(=O)C2(Cc3cc([N+](=O)[O-])ccc3N3CCCC32)C(=O)C1 (centres undefined) | -2 | -1 | -1 | -9
Cc1ccccc1NC(=O)CC[C@@H]1NC(=O)N([C@@H](C)c2ccccc2)C1=O | -1 | 3 | 0 | 9
O=C(CC1CCCC1)Nc1ccc(N2CCN(C3CCCC3)C2=O)nc1 | 1 | 2 | 3 | 24
CS(=O)(=O)Nc1ccc2c(c1)nc1n2CCN(C2CCCC2)C1 | -12 | -11 | -5 | -51
CN1CC[C@@H]2[C@H]1C(=O)NC[C@H](CCC(=O)N1CCN(c3ccccn3)CC1)N2C | 12 | -22 | -2 | 72*
Cc1noc(-c2ccc3nnc(CC(=O)Nc4cccc(F)c4)n3c2)n1 | -1 | -1 | -2 | 0
COc1ccccc1CNC(=O)c1c(O)c2cnn(-c3cccc(C)c3)c2[nH]c1=O | 7 | -27 | 30 | 82*
CC(C)(NC(=O)C1CCCCC1)c1nc2c(c(C(N)=O)n1)OCCO2 | -1 | 81* | 0 | 7
SMILES | UCHL1 block | USP7 inh | USP10 inh | USP8 inh
COc1ccc2nc(SCC(=O)Nc3ccc(NC(C)=O)cc3)c(C)cc2c1 | 9 | 18 | 24 | 69*
Cc1ccc(Nc2nc(O)c(CC(=O)Nc3ccc(C)cc3C)s2)cc1 | 0 | 16 | 38* | 46*
O=S(=O)(c1ccccc1)c1nnn2c1nc(NCc1ccc(Cl)cc1)c1ccccc12 | 0 | 7 | 8 | 2
Cc1nn(-c2ccccc2)c2nc(C(F)(F)F)[nH]c(=O)c12 | 0 | 3 | 1 | 7
COc1ccc(Nc2nnc(Cc3ccccc3)c(=O)[nH]2)cc1 | 1 | 8 | 11 | 25
Cc1ccc(-c2ccc(N3CCOCC3)nn2)cc1S(=O)(=O)N1CCOCC1 | -5 | -9 | -3 | -8
CSc1n[nH]c(NC(=O)c2ccccc2Cl)c1-c1ccc([N+](=O)[O-])cc1 | 1 | 5 | -5 | -6
CCCN1CCN(c2ccc(C(=O)O)cc2NS(=O)(=O)c2ccccc2)CC1 | -1 | -23 | 0 | 74*
O=C(Nc1cccnc1)c1cn(Cc2ccc(F)cc2)cc2c(=O)n(-c3ccccc3)nc1-2 | 1 | 3 | 3 | -12
OC(CNCc1ccc(-c2ccccc2)o1)c1ccccc1 (centres undefined) | 5 | -10 | 3 | 17
O=C([C@H]1C[C@@H]2CN(S(=O)(=O)C3CC3)C[C@H]1O2)N1CCCC1 | 3 | 3 | 1 | -11
Cc1cc2c(cc1C)NC(CC(=O)Nc1ccc(O)cc1)C(=O)N2 (centres undefined) | 2 | -8 | -5 | 81*
O=C(NCc1ccc(F)cc1Cl)c1csc(C(=O)N2CCCC2)n1 | -1 | -10 | -1 | -2
O=C(c1cc2ccccc2oc1=O)N(Cc1cccc2ccccc12)c1ccccn1 | 4 | 6 | 2 | -9
N=C1/C(=C/c2cn(Cc3ccccc3)c3ccccc23)C(=O)N=C2SC(C(F)(F)F)=NN12 | 0 | 10 | 43* | 10
O=C(Nc1ccc2c(c1)OCO2)c1noc2c1CCc1sccc1-2 | 0 | 5 | 17 | 53*
Cc1ccc(C(=O)Nc2ncnc3oc(-c4ccccc4)c(-c4ccccc4)c23)cc1 | 7 | 7 | 8 | 61*
Cc1cccc(N2C(=O)CC(c3cccs3)C3=C2COC3=O)c1 (centres undefined) | 0 | -34 | 3 | 3
COc1ccc(-c2cnn(-c3ccc(NC(=O)Nc4cccc(C(F)(F)F)c4)cc3)c2)cc1 | 2 | 20 | 24 | 31*
COc1ccccc1CC(=O)Nc1cnc(-c2ccc(F)cc2)nc1 | 7 | 2 | 1 | 30*
COc1cc2c(cc1OC)CN(c1ncnc3scc(-c4ccccc4)c13)CC2 | -8 | -19 | -9 | 37*
Cc1nn(C)cc1C(C(=O)NC1CCCCC1)N(C(=O)CN1C(=O)c2ccccc2S1(=O)=O)c1ccc2c(c1)OCO2 (centres undefined) | 12 | 19 | 40* | 16
N#Cc1cccc(NC(=O)Nc2cccn(Cc3ccccc3F)c2=O)c1 | 35* | -63 | 71* | 94*
COc1cc(C2C3=C(CC(c4ccco4)CC3=O)Nc3ccccc3N2C(=O)c2ccccc2)cc(OC)c1OC (centres undefined) | 5 | 6 | 1 | 34*
COc1cccc(NC(=O)c2c(O)c3ccccc3n(CC(C)C)c2=O)c1 | -1 | 2 | 3 | 85*
SMILES | UCHL1 block | USP7 inh | USP10 inh | USP8 inh
O=c1[nH]c2c(cc1CNCc1cccnc1)c(-c1cccc(F)c1)nn2-c1ccccc1 | -3 | -4 | -4 | 68*
COc1ccc(NC(=O)Cn2cc(C(=O)c3ccc(Cl)cc3)c(=O)c3cc(F)ccc32)cc1 | 6 | 25 | 53* | 16
Nc1c(-c2nc3ccccc3[nH]2)c2nc3ccccc3nc2n1Cc1cccc(Cl)c1 | -12 | -6 | -5 | 16
COc1ccc(NS(=O)(=O)c2cccc(NC(=O)CCC(=O)c3ccc(Cl)cc3)c2)cc1 | 6 | -1 | 15 | 6
Fc1ccccc1CN1CC[C@H](c2nnc(-c3ccncc3)o2)C1 | 0 | 0 | -1 | -4
NC(=O)CC(CC(N)=O)c1c(Cl)cccc1Cl | 0 | 3 | -2 | 0
Cc1cccc(C)c1OCCN1C(=O)C2CN(C(N)=O)CCN2C1=O (centres undefined) | 3 | 0 | 0 | 1
Cc1ncc(CN2CCOC(c3cccc(-c4cnc(N)nc4)n3)C2)s1 (centres undefined) | -6 | 1 | -9 | -140
